Measurements as given in PubChem BioAssay (NCI).
The panel holds about 83,000 compounds, 20% with a hit somewhere; the sample as a whole holds those more often.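 Step 1: grow cells in 96-well plates. Step 2: add test compound at a single concentration. Step 3: incubate 48 h. Step 4: record percent growth.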 A number with no mark means an inactive call. The source made the active and inactive calls. How the source made its calls: active means growth percent below 10; inactive means the rest.

How the values were obtained:
Experiment in all cases: NCI-60 one-dose screen, 48 h (100 = growth as untreated, 0 = no growth, -100 = all killed)
Settings in all cases: 10 µM unless noted
[1] = tested on: SK-MEL-2 melanoma
[2] = tested on: EKVX NSCLC
[3] = tested on: SN12C renal
[4] = tested on: UO-31 renal
[5] = tested on: TK-10 renal
[6] = tested on: ACHN renal
[7] = tested on: CAKI-1 renal
[8] = tested on: CCRF-CEM leukemia
[9] = tested on: MOLT-4 leukemia

| Structure (SMILES) | growth [1] | growth [2] | growth [3] | growth [4] | growth [5] | growth [6] | growth [7] | growth [8] | growth [9] |
| --- | --- | --- | --- | --- | --- | --- | --- | --- | --- |
| CCCNC(=O)Oc1ccc(/C(=C(\C)c2ccccc2)c2ccc(OCCCN(C)C)cc2)cc1 | 92.6% | 80.1% | 77.4% | 50% | 84.8% | 93.3% | 83.4% | 75.7% | 66.5% |
| CCOC(=O)CSc1nc2ccccc2c(=O)n1Cc1ccc(S(N)(=O)=O)cc1 | 111% | 97.1% | 99.5% | 84.3% | 98.7% | 102% | 91.3% | 97.1% | 104% |
| CNC(=O)c1cc(Cn2nc(C)c(NC(=O)Nc3ccc(Cl)c(C(F)(F)F)c3)c2C)ccn1 | 82.3% | 102% | 98.6% | 90.5% | 103% | 97.9% | 93.6% | 92.1% | 90.8% |
| Cc1ccc(NC(C(=O)c2ccccc2)c2ccccc2)cc1 (configuration not stated) | 36.1% | 20.5% | 50.1% | 78.9% | 74.6% | 85% | 66.7% | 65.2% | 74.6% |
| Nc1nc(Nc2ccccc2SSc2ccccc2Nc2nc(N)nc(-c3cccs3)n2)nc(-c2ccsc2)n1 | 99.1% | 77.3% | 27.3% | -45.5% (active) | 118% | 65.3% | 20% | 60.5% | 63.2% |
| CCN(Cc1ccccc1)c1ccc(C=O)cc1 | 98.3% | 106% | 96.7% | 74.6% | 64.2% | 91.9% | 88% | 45.5% | 97.2% |
| COc1cc2nc(-c3ccc(Cl)cc3)cc(OCCCN3CCCC3)c2cc1OC | 71.1% | 65.8% | 37.9% | 42.3% | 101% | 35.5% | 3.85% (active) | 44.6% | 40.4% |
| Cc1ccc(S(=O)(=O)Nn2c3c(cc(-c4nc5ccccc5s4)c2=O)CCCCCC3)cc1 | 99.2% | 92.5% | 95.9% | 78.9% | 111% | 97.5% | 86.6% | 105% | 100% |
| N/C(=N\C(N)=N\c1nc2ccccc2s1)c1ccnc(Br)c1 | 7.48% (active) | 82.6% | 40.5% | 33.1% | 82.2% | 27.6% | 25.4% | 21.3% | 34% |
| CN[C@@H](C)C(=O)N[C@H]1CCS[C@H]2CC(C)(C)[C@@H](C(=O)N[C@H]3c4ccccc4C[C@H]3OCC#CC#CCO[C@@H]3Cc4ccccc4[C@@H]3NC(=O)[C@H]3N4C(=O)[C@@H](NC(=O)[C@H](C)NC)CCS[C@H]4CC3(C)C)N2C1=O | 73.7% | 121% | 97.8% | 97.8% | 130% | 106% | 99.9% | 25.1% | 95.5% |
| NC1[C@H](c2c[nH]c3ccccc23)c2c([nH]c3ccccc23)[C@H]1c1c[nH]c2ccccc12 (some centres not stated) | 98.2% | 85.1% | 88.9% | 80.2% | 119% | 88% | 84.8% | 94.5% | 80.6% |
| O=C(CCN1CCCC1)Nc1ccc2c(Nc3ccc(F)cc3)c3ccccc3nc2c1 | 49% | 47.5% | 9.14% (active) | -89.1% (active) | -20.1% (active) | -13.3% (active) | -75.9% (active) | -17.8% (active) | -9.71% (active) |
| COc1cc(CC(=O)c2ccc(O)c(OC)c2)ccc1O | 106% | 111% | 94.2% | 87.5% | 102% | 102% | 98.8% | 94.2% | 80% |
| CCOC(=O)C1=C(C)NC(SCc2cc(=O)oc3ccc(F)cc23)=N[C@@H]1c1cccc2ccccc12 | 85% | 114% | 93.3% | 79.9% | 105% | 91.9% | 87.8% | 102% | 84.7% |
| Brc1ccc(Nc2csc(-c3ccccn3)n2)cc1 | 96.4% | 85.4% | 91.6% | 52.2% | 119% | 82.4% | 63.6% | 97.2% | 96.6% |
| COc1cc2nc(-c3ccc(C(F)(F)F)cc3)cc(OCCCN3CCCC3)c2cc1OC | 49.3% | 65% | 44.5% | 31.5% | 100% | 39.1% | -7.36% (active) | 38.5% | 46.2% |
| O=C(Nc1ccc(F)cc1)Nc1ccc(NC(=O)c2cc(Cl)nc3ccccc23)cc1 | 90.3% | 89.2% | 73.6% | 83.1% | 83.5% | 102% | 78.5% | 41.9% | 64.2% |
| COc1ccc2c(c1)C(=O)CC(c1ccccc1OC)O2 (configuration not stated) | 102% | 73.2% | 94.6% | 96.9% | 169% | 101% | 89.2% | 109% | 81% |
| CC(=O)N1N=C(c2ccc(-n3ccc(C(F)(F)F)n3)c(F)c2)CC1c1ccc[nH]1 (configuration not stated) | 94% | 102% | 102% | 92.7% | 108% | 109% | 95.4% | 93.7% | 85.6% |
| CC(Sc1nc2sc3c(c2c(=O)n1-c1ccc(Cl)cc1)CCCC3)C(=O)Nc1nc(-c2ccc(Br)cc2)cs1 (configuration not stated) | 101% | 90.1% | 96.8% | 81.5% | 99.5% | 106% | 94.4% | 105% | 94.1% |
| CCOc1ccc(/C=N/Nc2cc(C)nc3ccc(Br)cc23)cc1 | 117% | 83.5% | 82.6% | 73.4% | 112% | 96.3% | 95.2% | 38.9% | 76.2% |
| COc1ccc(C(=O)Nc2cccc(C3CCc4c(cc(OC)c(OC)c4OC)O3)c2)cc1 (configuration not stated) | 37.9% | 54.7% | 69.6% | 53.9% | 80.8% | 68.9% | 54.3% | 36.5% | 22.5% |
| O=C1c2ccc3c4c(ccc(c24)C(=O)N1CCCNCc1ccccc1)C(=O)N(CCCNCc1ccccc1)C3=O | -82.9% (active) | -39.2% (active) | -88% (active) | -48.6% (active) | -84.2% (active) | -53.5% (active) | -19.6% (active) | -30.5% (active) | -32.3% (active) |
| CCCCCC(=O)Oc1ccc(/C(=C(/C)Cc2ccc(OC)cc2)c2ccc(OCCCN(C)C)cc2)cc1 | 114% | 88.7% | 79.5% | 58.6% | 100% | 91.9% | 78.3% | 68.1% | 53.5% |
| COc1ccc(/C=C(\C#N)n2nc3cccc(F)c3n2)cc1 | 100% | 104% | 104% | 89.6% | 100% | 99.7% | 81.2% | 98% | 100% |
| N#Cc1cc(-c2nc3ccccc3s2)c(=O)n(NS(=O)(=O)c2ccccc2)c1N | 104% | 101% | 99.9% | 72.7% | 137% | 99.5% | 81.8% | 105% | 107% |
| COc1cccc(-c2nc3occn3c2-c2ccnc(NCCCNS(=O)(=O)c3ccc(C(F)(F)F)cc3)n2)c1 | 92.3% | 92.8% | 85.4% | 71.5% | 106% | 89.3% | 75.3% | 93.9% | 69% |
| CCCCCC(=O)Oc1ccc(/C(=C(\C)c2ccccc2)c2ccc(OCCN3CCCCC3)cc2)cc1 | 81.3% | 93.7% | 79.5% | 59.8% | 85.1% | 96.2% | 88.6% | 85.1% | 63.7% |
